This is an account of results in PubChem BioAssay.

Assay [1] can be described thus: StAR promoter reporter inhibitors, counter-screen for LRH-1 inverse agonist project, cell-based, luminescence, high throughput (AID 651611; in the data active means inhibition above about 28%). Conditions: StAR promoter luciferase reporter counterscreen, at 3.6 µM, active compounds read high.
In assay [2] the target is Nuclear receptor subfamily 5 group A member 2 (Homo sapiens) (UniProt O00482). Nature of the assay: NR5A2 activity suppression in reporter cells – cell-based, luminescence, confirmation (AID 651613; in the data active means inhibition above about 42%;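 further: HEK293T cells co-transfected with LRH-1 and StAR promoter luciferase reporter; 0% = vehicle wells and 100% = parental cells lacking receptor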). Conditions: cell-based LRH-1 luciferase reporter, inverse agonism; at 3.6 µM; active compounds read high.
Assay [3] has as its target Steroidogenic factor 1 (Homo sapiens) (UniProt Q13285). Nature of the assay: inverse agonism at SF1 nuclear receptor – cell-based, luminescence, high throughput, counter-screen for LRH-1 inverse agonist project (AID 651614; in the data active means inhibition above about 44%;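 further: cells cotransfected with StAR promoter reporter and SF1 expression vector; 0% = vehicle on cells with receptor and 100% = vehicle on cells lacking receptor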). Conditions: cell-based SF1 luciferase reporter, at 3.6 µM, active compounds read high. In general terms: Counterscreens check selectivity or assay interference.

Assay [4] can be described thus: compounds suppressing VP16-driven luciferase signal – cell-based, luminescence, high throughput, counter-screen for LRH-1 inverse agonist project (AID 651615). Conditions: Gal4-VP16 luciferase reporter cells, at 3.6 µM, active compounds read high.

A number with no mark means an inactive call. Calls of active or inactive are those of the source. Unless noted, no stated cut-off is given here; in the data, active means inhibition above about 33%; inactive means the rest.

Chain of Nuclear receptor subfamily 5 group A member 2 (Homo sapiens) (O00482 whole entry, looked up): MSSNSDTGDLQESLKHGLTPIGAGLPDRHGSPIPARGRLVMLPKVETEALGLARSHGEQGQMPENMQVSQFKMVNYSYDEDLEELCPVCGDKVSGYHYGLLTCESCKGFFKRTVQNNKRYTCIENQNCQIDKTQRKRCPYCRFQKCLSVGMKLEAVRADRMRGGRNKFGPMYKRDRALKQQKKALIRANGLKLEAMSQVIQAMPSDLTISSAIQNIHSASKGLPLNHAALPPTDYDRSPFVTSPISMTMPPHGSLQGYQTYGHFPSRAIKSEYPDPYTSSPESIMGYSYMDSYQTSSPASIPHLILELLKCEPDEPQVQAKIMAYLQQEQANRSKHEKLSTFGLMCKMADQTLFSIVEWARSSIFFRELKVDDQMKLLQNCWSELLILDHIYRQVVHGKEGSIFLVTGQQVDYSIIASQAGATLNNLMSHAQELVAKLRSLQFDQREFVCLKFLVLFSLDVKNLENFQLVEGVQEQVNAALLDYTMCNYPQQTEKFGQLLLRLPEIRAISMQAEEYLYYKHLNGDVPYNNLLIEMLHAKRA
Chain of Steroidogenic factor 1 (Homo sapiens) (Q13285 whole entry, looked up): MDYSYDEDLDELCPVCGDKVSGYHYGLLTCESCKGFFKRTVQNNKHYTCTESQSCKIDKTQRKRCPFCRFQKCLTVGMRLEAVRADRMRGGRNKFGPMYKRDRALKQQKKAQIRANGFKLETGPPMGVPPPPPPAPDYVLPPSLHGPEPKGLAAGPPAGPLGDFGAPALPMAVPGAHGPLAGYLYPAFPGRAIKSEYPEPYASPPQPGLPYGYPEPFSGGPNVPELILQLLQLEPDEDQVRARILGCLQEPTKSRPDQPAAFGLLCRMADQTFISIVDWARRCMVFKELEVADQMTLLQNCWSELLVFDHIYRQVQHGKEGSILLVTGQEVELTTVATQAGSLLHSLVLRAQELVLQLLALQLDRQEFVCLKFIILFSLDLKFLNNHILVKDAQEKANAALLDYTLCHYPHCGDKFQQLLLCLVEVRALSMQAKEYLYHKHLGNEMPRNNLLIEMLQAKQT

Regarding `O=C(CSc1nnc(CNC(=O)c2c(F)cccc2F)o1)Nc1ccc2c(c1)OCCO2`, the inhibition (usually the drop in the measured response relative to a control, in per cent) in assay [1] is 9.56%; in assay [2] it was 44.6% (active); in assay [3], 54.6% (active); in assay [4], -8.58%.

With `COc1cc(-c2cnc3c(NC=O)cc(-c4ccccc4Cl)cn23)cc(OC)c1OC`, the inhibition was 64.9% (active) in assay [1], 45.6% (active) in assay [2], 62.6% (active) in assay [3] and -21.3% in assay [4].

Take `COC(=O)Cc1sc(-c2ccccn2)nc1-c1ccccc1`: the inhibition in assay [1] is 11.6%; in assay [2], 61.7% (active); in assay [3] it was 58.9% (active); in assay [4], -7.62%.

Take `COc1cccc(C(C)(O)c2nc(-c3cccc(C#N)c3)cs2)c1` (centres undefined): the inhibition was 19.6% in assay [1], 55.2% (active) in assay [2], 49.4% (active) in assay [3] and 22.6% in assay [4].

For the compound `COC(=O)c1ccc(NC(=O)CN2C(=O)CNC2=O)cc1`, the inhibition is 11.5% in assay [1], 62.9% (active) in assay [2], 50.9% (active) in assay [3] and -6.93% in assay [4].

Consider `Cc1nn(Cc2ccc(Cl)cc2)c(C)c1NC(=O)c1noc2c1CCCCC2`, for which the inhibition in assay [1] was 21%; in assay [2], 46.8% (active); in assay [3], 54.7% (active); in assay [4], 18.3%.

Regarding `CCCCNc1cc(C)nc(NCc2ccccc2)n1`, the inhibition in assay [1] was 35.5% (active); in assay [2], 57.6% (active); in assay [3], 68.8% (active); in assay [4] it was 50.8% (active).

Turning to `O=C(Cc1c(F)cccc1Cl)Nc1ccncc1`, the inhibition in assay [1] was 3.12%; in assay [2], 45% (active); in assay [3], 43.5% (active); in assay [4], -7.58%.

As for `COC(=O)c1ccc(N2CCCCC2)c(NC(=O)c2ccco2)c1`, the inhibition in assay [1] is 9.72%; in assay [2], 55.3% (active); in assay [3], 61.5% (active); in assay [4], 4.64%.

Regarding `O=[N+]([O-])c1ccc(COc2cccc(CNc3ccc(Br)cc3)c2)cc1`, the inhibition in assay [1] was 3.67%; in assay [2], 48.8% (active); in assay [3] it was 37.4%; in assay [4] it was -6.59%.

Consider `CCCCSc1nc(SCC(=O)NCc2ccco2)c2c3c(sc2n1)COC(C)(CC)C3` (centres undefined), for which the inhibition in assay [1] is 4.87%; in assay [2] it was 53.8% (active); in assay [3] it was 44.6% (active); in assay [4], -1.29%.

Take `CCN(CC)c1ccc(NC(=O)CSc2nnc(N)s2)cc1C`: the inhibition in assay [1] is -2.14%; in assay [2], 57.1% (active); in assay [3], 51.4% (active); in assay [4] it was -4.26%.

Turning to `O=C(c1ccc([N+](=O)[O-])s1)N1CCN(c2ncccn2)CC1`, the inhibition in assay [1] is 1.48%; in assay [2], 30.8%; in assay [3], 41.5%; in assay [4], 4.85%.

Regarding `O=C(Nc1ccccn1)c1ccc([N+](=O)[O-])o1`, the inhibition in assay [1] was 14.3%; in assay [2], 58.2% (active); in assay [3], 59.1% (active); in assay [4], -16.1%.

With `CCOc1ccc(NC(=O)CN2CCN(CC(=O)Nc3ccc(OC)cc3)CC2)cc1`, the inhibition in assay [1] was 9.49%; in assay [2] it was 58.5% (active); in assay [3], 56.2% (active); in assay [4] it was 8.13%.

`CCOc1ccc(CCNC(=O)COC(=O)CCc2cc(OC)c(OC)c(OC)c2)cc1OCC`: the inhibition is 2.32% in assay [1], 50.1% (active) in assay [2], 47.2% (active) in assay [3] and 2.92% in assay [4].

As for `CC(=O)c1ccc(NC(=O)CSc2nc3[nH]ncc3c(=O)[nH]2)cc1`, the inhibition is -0.97% in assay [1], 61.5% (active) in assay [2], 50.8% (active) in assay [3] and -6.29% in assay [4].

As to `CN1CCN(c2ccc(S(=O)(=O)N3CCCCC3)cc2NC(=O)COc2ccc([N+](=O)[O-])cc2)CC1`, the inhibition in assay [1] was 2.36%; in assay [2], 59.6% (active); in assay [3], 53.1% (active); in assay [4] it was 4.16%.

For `Cc1ccc(S(=O)(=O)NCc2ccncc2)cc1`, the inhibition in assay [1] was 5.31%; in assay [2], 54.7% (active); in assay [3], 43% (active); in assay [4] it was 48.7% (active).

With `CCCCNC(=O)COC(=O)c1c2c(nc3ccccc13)/C(=C\c1cccs1)CC2`, the inhibition in assay [1] was -10.4%; in assay [2], 34.9%; in assay [3], 12.3%; in assay [4] it was 26.5%.

Turning to `Cc1ccc(-c2csc(NC(=O)c3ccc([N+](=O)[O-])o3)n2)cc1`, the inhibition in assay [1] was 3.07%; in assay [2], 57.5% (active); in assay [3], 54.4% (active); in assay [4] it was -19.4%.

On to `O=C(CNc1cccc2ccccc12)N/N=C/c1ccc([N+](=O)[O-])o1`, for which the inhibition in assay [1] is 27.6%; in assay [2], 56.1% (active); in assay [3] it was 56% (active); in assay [4], 39.9% (active).

In the case of `COc1ccc(N2CCN(C(=O)CSc3nnc(-c4cc5ccccc5cc4O)n3C)CC2)cc1`, the inhibition in assay [1] was 19.8%; in assay [2], 59% (active); in assay [3] it was 58.3% (active); in assay [4], 13.6%.

Turning to `Cc1ccc(C)c(NC(=O)CSc2nnc(CCNC(=O)OC(C)(C)C)o2)c1`, the inhibition was 20.9% in assay [1], 59.2% (active) in assay [2], 59.8% (active) in assay [3] and -2.78% in assay [4].

Take `CC(=O)c1ccc(-c2c(C)cc3oc(=O)cc(-c4ccccc4)c3c2C)cc1`: the inhibition was -6.71% in assay [1], 57% (active) in assay [2], 52.6% (active) in assay [3] and -3.38% in assay [4].

With `CCOc1cc(S(=O)(=O)NCc2ccncc2)ccc1Cl`, the inhibition in assay [1] is 21.4%; in assay [2], 56.6% (active); in assay [3] it was 57.9% (active); in assay [4] it was 55.6% (active).
